Measured values: PubChem BioAssay AID1159580 (chemical genetic matrix, 2015)
Hit rate of the full screen: of about 5,500 compounds, about 2,000 (36%) were called active. Not shown: some 18% with an inconclusive outcome. Rule as the data show it: active = normalized growth mostly below about 0.91 (no sharp cut-off); inconclusive = no clear call, values can overlap the other calls; inactive = mostly above about 0.92. Some of the results follow.

Experiment: chemical genetic growth profiling, strain panel (AID 1159580);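 also: tested at 20 µM; growth read once vehicle control cultures reached saturation at 30 °C; 1 = growth at the plate median or of vehicle wells; lower values mean less growth of the strain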
Conditions: S. cerevisiae deletion strains, growth OD

Measured: normalized growth

C[C@@H]1O[C@@H](O[C@H]2C[C@@H](O)[C@]3(CO)[C@H]4[C@H](O)C[C@]5(C)[C@@H](C6=CC(=O)OC6)CC[C@]5(O)[C@@H]4CC[C@]3(O)C2)[C@H](O)[C@H](O)[C@H]1O
inactive: locus YAL040C, strain CLN3, hits give low values 0.989 | locus YCL061C, strain MRC1 (second series), hits give low values 0.996 | locus YDR150W, strain NUM1, hits give low values 1 | locus YDR363W, strain ESC2, hits give low values 0.984 | locus YER002W, strain NOP16, hits give low values 1.02 | locus YGR078C, strain PAC10, hits give low values 0.985 | locus YGR229C, strain SMI1, hits give low values 0.993 | locus YJR075W, strain HOC1, hits give low values 0.997 | locus YMR263W, strain SAP30, hits give low values 0.996 | locus YMR307W, strain GAS1, hits give low values 0.995 | locus YNL175C, strain NOP13, hits give low values 1.02 | locus YNL197C, strain WHI3, hits give low values 1.03 | locus YNL224C, strain SQS1, hits give low values 0.988 | locus YOR083W, strain WHI5 (second series), hits give low values 1
